ALDH1A1 block: qHTS Assay for Inhibitors of Aldehyde Dehydrogenase 1 (ALDH1A1); Purified ALDH1A1, NADH fluorescence, propionaldehyde substrate; AID 1030, 2008; 220,000 compounds, 7.3% hits; Aldehyde dehydrogenase 1A1 (Homo sapiens), P00352; Potency, µM (doses to about 75.3 µM), for inactives: top-dose activity, negative = inhibition, most hits filed as inhibitors; active = well fitted inhibition curve with a large enough effect, not every such curve was filed as active; inconclusive = small, poorly fitted or top-dose-only effect, or another doubt; inactive = no such curve, though single readings can be large or run the other way;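 also: potency is read from the fitted curve at half-maximal effect; plate controls were no enzyme wells and a reference inhibitor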
Target sequence (P00352 whole entry, looked up): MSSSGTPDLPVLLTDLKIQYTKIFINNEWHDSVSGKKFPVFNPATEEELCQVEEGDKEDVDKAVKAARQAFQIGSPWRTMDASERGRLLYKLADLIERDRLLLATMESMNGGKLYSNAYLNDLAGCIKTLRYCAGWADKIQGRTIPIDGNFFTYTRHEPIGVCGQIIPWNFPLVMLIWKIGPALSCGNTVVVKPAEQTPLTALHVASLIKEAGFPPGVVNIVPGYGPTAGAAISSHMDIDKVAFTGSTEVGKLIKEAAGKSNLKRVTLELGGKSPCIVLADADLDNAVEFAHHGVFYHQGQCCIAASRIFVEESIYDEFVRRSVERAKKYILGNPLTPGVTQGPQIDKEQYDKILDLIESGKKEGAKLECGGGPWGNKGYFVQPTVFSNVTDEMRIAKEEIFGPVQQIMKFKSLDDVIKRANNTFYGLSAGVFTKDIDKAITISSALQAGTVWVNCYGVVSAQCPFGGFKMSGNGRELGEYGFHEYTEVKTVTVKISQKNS
LMNA splice mod: qHTS Assay for Modulators of Lamin A Splicing; 200,000 compounds, 0.01% hits; HeLa LMNA splicing GFP/RFP minigene ratio, 48 h; Potency, µM (titrated, usually from 46.1 µM), inactives show at the top dose ratio change, negative = inhibition, most hits filed as inhibitors; active = well fitted inhibition curve with a large enough effect in the signal ratio, with a control signal flat, not every such curve was filed as active; inconclusive = small, poorly fitted or top-dose-only effect, or effect the other way, or a change in a side signal; the % refers to the signal ratio; also: potency is read from the fitted curve at half-maximal effect; % is scaled to controls: 0 for no effect and ±100 for the full control effect
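S3 HeLa cells stably expressing lamin A-EGFP splicing minigene plus DsRed2, 600 cells/well, 48 h compound exposure at 37C. Laser-scanning cytometry; analysed as GFP (500-530 nm)/RFP (575-640 nm) total intensity ratio; 0.5% DMSO vehicle.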
Sfp PPTase inh: qHTS Assay for Inhibitors of Bacillus subtilis Sfp phosphopantetheinyl transferase (PPTase); Potency, µM, for inactives: largest response in the series, negative = inhibition, most hits filed as inhibitors; Biochemical Sfp PPTase activity, qHTS; 310,000 compounds, 3.5% hits; 4'-phosphopantetheinyl transferase ffp (Bacillus subtilis), Q9F4F7;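 also: the enzyme is Sfp with the accession as filed and its product quenches rhodamine fluorescence; potency is read from the fitted curve at half-maximal effect; 0% = enzyme reaction without inhibitor and -100% = no enzyme wells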
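Fluorescence-quenching assay with 15 nM Sfp, 5 uM rhodamine-CoA and 12.5 uM BHQ-2-labelled ybbR peptide in pH 7.6 Hepes/MgCl2 buffer. Enzyme was pre-incubated with compound for 15 min at room temperature. Rate was taken from the 30-min fluorescence change (525/598 nm).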
G9a inh: qHTS Assay for Inhibitors of Histone Lysine Methyltransferase G9a; 350,000 compounds, 8.8% hits; Histone-lysine N-methyltransferase EHMT2 (Homo sapiens), Q96KQ7; Potency, µM (series often up to 102 µM), without a hit: at the top dose activity, negative = inhibition, hits mostly inhibitors; G9a H3K9 monomethylation, AlphaScreen, 2 h; also: potency is read from the fitted curve at half-maximal effect; % is scaled to controls: 0 for no effect and ±100 for the full control effect; nearly all actives have a fitted effect of over 75% in size
Target sequence (Q96KQ7 913-1193 limits assumed): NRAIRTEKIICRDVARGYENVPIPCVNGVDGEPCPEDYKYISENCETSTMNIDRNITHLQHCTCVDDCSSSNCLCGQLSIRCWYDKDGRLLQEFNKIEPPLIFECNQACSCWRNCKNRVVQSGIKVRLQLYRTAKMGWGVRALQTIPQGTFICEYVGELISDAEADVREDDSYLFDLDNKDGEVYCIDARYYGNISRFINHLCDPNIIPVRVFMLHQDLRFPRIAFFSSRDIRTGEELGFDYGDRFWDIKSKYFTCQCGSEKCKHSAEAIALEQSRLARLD
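AlphaScreen read-out: biotin-H3K9 peptide (500 nM) methylation by 20 nM enzyme with 20 uM SAM, 2 h at room temperature after 15 min compound preincubation; anti-monomethyl H3K9 antibody plus donor/acceptor beads, 10 min dark.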
miR-21 act: qHTS Assay for Modulators of miRNAs and/orActivators of miR-21; HeLa miR-21 FLuc reporter, luciferase, 48 h; Potency, µM (top dose mostly 38.3 µM), for the others: top-dose activity change, positive = activation, most hits filed as activators; 340,000 tested, under 10 active;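 also: % of control where 0% means no effect; miR-21 action dims this reporter so a rising signal means less miR-21 action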
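HeLa cells endogenously expressing miR-21, stably carrying CMV-driven firefly luciferase with a downstream miR-21 binding site, 2000 cells/well. Titrations up to approximately 40 uM, 48 hours; luciferase luminescence read.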
JMJD2E inh: qHTS Assay for Inhibitors of Human Jumonji Domain Containing 2E (JMJD2E). Potency, µM (series often up to 57.1 µM), for the others: at the highest dose activity change, negative = inhibition, usual class: inhibitors. JMJD2E catalytic domain, FDH-coupled NADH fluorescence (FDH is formaldehyde dehydrogenase). AID 2147, 2009. 230,000 compounds, 1.6% hits. Lysine-specific demethylase 4E (Homo sapiens), B2RXH2; active = well fitted inhibition curve with a large enough effect, not every such curve was filed as active; inconclusive = small, poorly fitted or top-dose-only effect, or another doubt; inactive = no such curve, though single readings can be large or run the other way;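 also: potency is read from the fitted curve at half-maximal effect; 0% = wells with enzyme and -100% = buffer wells without enzyme; nearly all actives have a fitted effect of over 50% in size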
* = called active by the depositor; ? = inconclusive; / = no result shown; [ ] = remark or other dose. This is a sample that favours compounds with a hit; in the whole collection about 13% have one here. Unless noted, calls follow the shape of the dose curve; as a rule, active = well fitted curve in the direction sought with a large enough effect; inconclusive = small, poorly fitted or top-dose-only effect, or another doubt; inactive = no such curve, though single readings can be large; an effect the other way counts as inactive or inconclusive.

SMILES	ALDH1A1 block	LMNA splice mod	Sfp PPTase inh	G9a inh	miR-21 act	JMJD2E inh
O=[N+]([O-])c1ccc(COc2cccc(CNc3ccc(Br)cc3)c2)cc1	-8%	?	22%	45µM*	-2%	-15%
CCOCCCn1c(=NC(=O)c2cccs2)c(C#N)cc2c(=O)n3cccc(C)c3nc21	/	/	-9%	71µM*	-1%	?
FC(F)(F)Oc1ccc(NC(=S)NCCCN2CCOCC2)cc1	9%	-3%[9.22 µM]	56µM*	50µM*	-1%	-7%
O=C(CSc1nnc2scc(-c3ccccc3)n12)Nc1ccc2c(c1)OCCO2	16µM*	-15%	-9%	-12%[59 µM]	-2%	9%
CC(C)(C)C1CCc2onc(C(=O)N3CCOCC3)c2C1 (stereo not drawn)	25µM*	20%	1%	0%[12.7 µM]	-20%	0%
CN(C(=O)Nc1ccc(C(C)(C)C)cc1)C1CCCCC1	/	/	17%	13%	-16%	-9%
O=C(O)COCc1nc2ccccc2[nH]1	-6%	-1%	11%	79µM*	0%	2%
Cc1cccc(CC2CC(=O)N(CCc3ccc4c(c3)OCO4)C2=O)c1 (stereo not drawn)	?	13%[46 µM]	4%	41%	-6%	6%
O=C(CN1C(=O)CCC1=O)Nc1nc(-c2ccccn2)cs1	-13%	2%	50µM*	15%	1%	?
COc1ccccc1CNC(=O)C(=O)NCC(c1cccnc1)N1CCN(c2ccc(F)cc2)CC1 (stereo not drawn)	/	?	/	-59%[59 µM]	27%	/
COCCn1c(SCC(=O)Nc2ccccc2OC)nc2ccccc2c1=O	/	/	5%	-4%	-3%	/
COC(=O)c1sc(N2C(=O)C(O)=C(C(=O)c3ccc(C)o3)C2c2ccc(OC)c(OC)c2)nc1C (stereo not drawn)	/	/	?	32µM*	-35%	/
Cc1cccc(-n2ncc3c2CCCC3NC(=O)CCN2CCCO2)c1C (stereo not drawn)	/	/	1%	/	13%	/
C#CCOCCOCCOCCNc1nc(N2CCN(C(=O)[C@H]([C@@H](C)CC)n3cc([C@@H](N)CC(C)C)nn3)CC2)nc(N2CCN(C(=O)[C@H](Cc3cc4ccccc4[nH]3)n3cc([C@@H](N)CC(C)C)nn3)CC2)n1	/	/	-9%	?	-10%	-10%
CN1CCN(C(=O)/C(=C/c2ccccc2)c2ccccc2)CC1	0%	2%	-8%	-7%	-4%	7%
Cc1ccc(S(=O)(=O)c2nc(S(C)(=O)=O)sc2N2CCCCCC2)cc1	/	/	-7%	/	-4%	/
O=C(CNC(c1ccccc1)c1ccccc1)Nc1cc([N+](=O)[O-])ccc1Cl	7.1µM*	?	-22%	-32%[59 µM]	10%	10%
COc1ccc(-c2nn3c(C4CCCCC4)nnc3s2)cc1OC	13µM*	-17%	?	10µM*	-32%	?
O=C(CSc1nnc(-c2ccncc2)s1)Nc1ccc(Cl)c(C(=O)O)c1	/	/	11%	50µM*	12%	/
COc1ccc(C(=O)N/N=C/c2cc3ccccc3[nH]c2=S)cc1	1.4µM*	-6%	-8%	0.71µM*	1%	?
CCOc1ccccc1C1C2C(=O)N(c3ccccc3)C(=O)C2ON1c1ccccc1 (stereo not drawn)	22µM*	?	0%	?	-5%	-18%
O=C(O)c1c(C(=O)N2N=C3/C(=C/c4ccccc4)CCCC3C2c2ccccc2)cccc1[N+](=O)[O-] (stereo not drawn)	?	-7%[46 µM]	-26%	50µM*	-12%	-8%
Cc1ccc(/C=C/C(=O)NCCc2c[nH]c3ccccc23)o1	14µM*	8%[46 µM]	28µM*	45µM*	-5%	-6%
Cc1ccccc1NC(=S)NCc1cccn1C	-11%	-10%	18%	-19%[59 µM]	2%	-10%
COc1cccc(-c2nc(S(=O)(=O)c3ccc(Cl)cc3)c(NCc3ccccc3)o2)c1	/	/	/	-34%[59 µM]	2%	/
SMILES	ALDH1A1 block	LMNA splice mod	Sfp PPTase inh	G9a inh	miR-21 act	JMJD2E inh
COc1ccc(CNC(=O)c2cnc3sc(N4CCCCCC4)nn3c2=O)cc1	/	?	/	-2%[59 µM]	-5%	/
Cc1ccc(Nc2c([N+](=O)[O-])ccc3nonc23)cc1C	/	/	5%	?	-4%	/
O=C(CSc1ccsc1[N+](=O)[O-])Nc1cc(F)ccc1F	?	/	-17%	35µM*	-1%	7%
O=C1CC(Cc2ccccc2)C(=O)N1CCc1ccc2c(c1)OCO2 (stereo not drawn)	18µM*	12%	?	-2%[12.7 µM]	-9%	0%
N#C/C(=C\c1cn(CCOc2ccccc2)c2ccccc12)C(=O)NCc1cccs1	?	-8%	20%	-3%[59 µM]	-10%	-13%
CC[n+]1c(/C=C/C=C/N(C(C)=O)c2ccccc2)sc2cc(OC)ccc21	?	?	45µM*	?	21%	?
COCCCn1c(=O)c2ccccc2n2c(=S)[nH]nc12	/	/	79µM*	8.9µM*	-1%	/
CCOC(=O)CCCc1sc(N)nc1-c1[nH]c(=O)[nH]c1C	13µM*	8%	22µM*	4.5µM*	-12%	?
Cc1ccc(S(=O)(=O)NCc2cccnc2)cc1C(=O)NC1CCCCC1	/	/	/	-23%[59 µM]	/	/
CCOC(=O)N1CCN(C(=S)NC(=O)c2ccnn2C)CC1	1%	?	?	20µM*	1%	4%
COc1ccc(OC)c(N)c1	?	1%	-25%	32µM*	-1%	-5%
Cc1nnc(Nc2ccc(O)cc2)[nH]c1=O	-1%	5%[46 µM]	6%	50µM*	-1%	-9%
COc1ccc(OC)c(NS(=O)(=O)Cc2ccccc2)c1	?	6%	?	35µM*	2%	-21%
CSc1nc(C)cc(OCC(=O)N/N=C/c2ccccc2O)n1	-13%	?	14%	63%[59 µM]	29%	25µM*
Cc1c(C)n(CC(O)CN2CCOCC2)c2ccccc12 (stereo not drawn)	?	1%	-13%	13µM*	-9%	?
CCc1nnc(NC(=O)c2nc(SCc3ccc(F)cc3)ncc2Cl)s1	/	/	/	?	-3%	/
NS(=O)(=O)c1ccc(N=Nc2c[nH]c(=O)c(O)c2)cc1	?	9%[46 µM]	45µM*	11µM*	3%	32µM*
CCn1c(C)c(C2=CCN(S(=O)(=O)c3ccc(C)cc3)CC2)c2ccccc21	?	?	?	-21%[59 µM]	0%	-1%
COCCN1C(=O)C(CC(=O)Nc2ccccc2)SC1=Nc1ccc(OC)cc1 (stereo not drawn)	-7%	7%	11%	-4%[59 µM]	2%	11%
COc1cc(CNCc2ccc(OC)c(OC)c2OC)cc(OC)c1	-13%	-21%	-2%	?	15%	?
CCC(=O)c1c(O)cc(O)cc1O	-13%	?	-14%	-47%[2.33 µM]	/	-20%

Source: PubChem
